Assay [1] deals with Bile acid receptor (Homo sapiens) (UniProt Q96RI1). Kind of assay: OT_FXR_FXRSRC1_0480: Odyssey Thera (OT) 8-hour HEK293T Protein-Complementation Assay for Farnesoid X receptor/SRC-1 Co-activator (AID 2283383). The procedure, abridged:
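PCA, HEK293T, 8 h compound exposure; FXR–SRC-1 binding reconstitutes split reporter; fluorescence intensity; positive-direction fit vs DMSO.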

Assay [2] shares this target. Description: OT_FXR_FXRSRC1_1440: Odyssey Thera (OT) 24-hour HEK293T Protein-Complementation Assay for Farnesoid X receptor/SRC-1 Co-activator (AID 2283384). A digest of the protocol: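 Measures ligand-driven FXR–SRC-1 co-activator recruitment in HEK293T via fragment complementation, fluorescence intensity at 24 h. DMSO served as negative control and baseline for gain-of-signal fitting.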

Assay [3] concerns the target Retinoic acid receptor RXR-alpha (Homo sapiens) (UniProt P19793). Kind of assay: OT_NURR1_NURR1RXRa_0480: Odyssey Thera (OT) 8-hour HEK293T Protein Complementation Assay for Nurr1/retinoid X receptor (RXR) (AID 2283385). The procedure, abridged:
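Interaction of bait and prey reconstitutes a functional reporter, whose fluorescence was measured in HEK293T cells dosed with compound for 8 hours. Signal gain relative to DMSO defined the single endpoint.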

The target is the same in assay [4]. Description: OT_NURR1_NURR1RXRa_1440: Odyssey Thera (OT) 24-hour HEK293T Protein Complementation Assay for Nurr1/retinoid X receptor (RXR) (AID 2283386). A digest of the protocol:
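Steps: fragment-tagged Nurr1 and RXRα expressed in HEK293T; compounds added; after 24 h, complemented reporter quantified by fluorescence intensity; signal increase over DMSO fitted as the single endpoint.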

In assay [5] the target is Peroxisome proliferator-activated receptor gamma (Homo sapiens) (UniProt P37231). Description: OT_PPARg_PPARgSRC1_0480: Odyssey Thera (OT) 8-hour Protein-Complementation Assay for Peroxisome Proliferator-activated Receptor Gamma / SRC-1 Co-activator (AID 2283387). The procedure, abridged: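 Read-out: 488 nm N/C fluorescence ratio from complemented Venus YFP fragments, ≥350 cells per image, gain-of-signal fitted against DMSO baseline. Fusions of PPARg/SRC-1 with IFP1/IFP2 expressed transiently in HEK293T; compounds applied 8 h.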
Sequence of Peroxisome proliferator-activated receptor gamma (Homo sapiens) (P37231 whole entry, looked up, the tested form may be a part): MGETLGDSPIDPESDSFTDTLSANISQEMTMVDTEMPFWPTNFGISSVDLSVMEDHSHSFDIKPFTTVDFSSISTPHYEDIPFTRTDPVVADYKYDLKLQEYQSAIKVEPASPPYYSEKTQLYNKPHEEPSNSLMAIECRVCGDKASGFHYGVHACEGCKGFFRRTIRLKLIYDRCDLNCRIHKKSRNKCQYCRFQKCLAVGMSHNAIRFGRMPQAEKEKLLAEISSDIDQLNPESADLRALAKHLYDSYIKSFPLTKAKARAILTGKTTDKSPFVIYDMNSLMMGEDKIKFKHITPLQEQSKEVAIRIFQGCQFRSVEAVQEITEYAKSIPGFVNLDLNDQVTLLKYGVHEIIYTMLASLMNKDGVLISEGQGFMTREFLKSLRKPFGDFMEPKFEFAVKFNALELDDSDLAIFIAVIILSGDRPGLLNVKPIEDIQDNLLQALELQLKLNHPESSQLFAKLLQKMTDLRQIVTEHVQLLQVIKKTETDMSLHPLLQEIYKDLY

For assay [6] the target is unchanged. Description: OT_PPARg_PPARgSRC1_1440: Odyssey Thera (OT) 24-hour Protein-Complementation Assay for Peroxisome Proliferator-activated Receptor Gamma/ SRC-1 Co-activator (AID 2283388). The procedure, abridged:
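HEK293T transiently transfected with PPARg/SRC-1 split-Venus YFP fusions 48 h before dosing, then treated 24 h at 37C. Fixed cells imaged; nuclear/cytoplasmic 488 nm fluorescence ratio, gain of signal versus DMSO.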

Read-out in assay [7]: Tumor necrosis factor receptor superfamily member 6 (Homo sapiens) (UniProt P25445)
Description: LTEA_HepaRG_FAS: Life Technologies and Expression Analysis (LTEA) Assay for Fas cell surface death receptor (FAS) using HepaRG (AID 2283447; active = hit-call score of the fitted dose curve at least 0.9, where 1 is the maximum; inactive = score below 0.9). The settings on record: mRNA level, 48 h; actives raise or lower the signal. The procedure, abridged: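 Differentiated HepaRG cells in serum-free induction medium were exposed 48 h to 8 half-log concentrations up to 100 uM in 0.5% DMSO, in duplicate. FAS mRNA was measured by qRT-PCR normalised to ACTB, GAPDH and POLR2A; bidirectional fit versus DMSO.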

Read-out in assay [8]: Fatty acid synthase (Homo sapiens) (UniProt P49327)
Description: LTEA_HepaRG_FASN: Life Technologies and Expression Analysis (LTEA) Assay for Fatty Acid Synthase (FASN) using HepaRG (AID 2283448; active = hit-call score of the fitted dose curve at least 0.9, where 1 is the maximum; inactive = score below 0.9;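 as to AC50: differentiated human HepaRG liver cells in serum-free induction medium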). The note with it: mRNA level, 48 h; actives raise or lower the signal. A digest of the protocol:
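Cells were plated, cultured 48 h, switched to serum-free induction medium, then dosed in duplicate (max 100 uM, half-log dilutions, 0.5% DMSO) for 48 h. RNA was then isolated and FASN quantified by qRT-PCR.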

Read-out in assay [9]: Cyclin D2 (CCND2), CCND2 (gene 894)
Kind of assay: LTEA_HepaRG_CCND2: Life Technologies and Expression Analysis (LTEA) Assay for Cyclin D2 (CCND2) using HepaRG (AID 2283449; active = hit-call score of the fitted dose curve at least 0.9, where 1 is the maximum; inactive = score below 0.9;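 also: CCND2 transcript measured by TaqMan qRT-PCR and normalised to three housekeeping genes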). The note with it: mRNA level, 48 h; actives raise or lower the signal. A digest of the protocol: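 HepaRG, 48 h dosing, 8-pt half-log curve from 100 uM, 0.5% DMSO; duplicate wells. Readout: CCND2 transcript by microfluidic qRT-PCR, housekeeping-normalised; bidirectional fit vs DMSO baseline.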

Read-out in assay [10]: Cyclin Dependent Kinase Inhibitor 1A (CDKN1A), CDKN1A (gene 1026)
Description: LTEA_HepaRG_CDKN1A: Life Technologies and Expression Analysis (LTEA) Assay for Cyclin Dependent Kinase Inhibitor 1A (CDKN1A) using HepaRG (AID 2283450; active = hit-call score of the fitted dose curve at least 0.9, where 1 is the maximum; inactive = score below 0.9). The settings on record: mRNA level, 48 h; actives raise or lower the signal. The procedure, abridged: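 Differentiated HepaRG cells in serum-free induction medium, exposed 48 h in duplicate to eight half-log concentrations up to 100 uM in 0.5% DMSO. mRNA measured by TaqMan qRT-PCR, normalized to ACTB, GAPDH, POLR2A; bidirectional fit versus DMSO.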

Assay [11] in a line: CEETOX_H295R_11DCORT: CeeTox H295R High-throughput Steroidogenesis Assay for 11-Deoxycortisol (11DCORT) (AID 2283432; active = hit-call score of the fitted dose curve at least 0.9, where 1 is the maximum; inactive = score below 0.9). The note with it: actives raise or lower the signal. The procedure, abridged:
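H295R cells; 10 uM forskolin prestim 48 h; compound in 0.1% DMSO 48 h; media extracted with MTBE; 11-deoxycortisol by LC-MS/MS, 7-point standard curve; gain/loss vs DMSO baseline; viability by MTT in same wells.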

Assay [12] in a line: CEETOX_H295R_OHPREG: CeeTox H295R High-throughput Steroidogenesis Assay for OH-Pregnenolone (OHPREG) (AID 2283434; active = hit-call score of the fitted dose curve at least 0.9, where 1 is the maximum; inactive = score below 0.9). The note with it: actives raise or lower the signal. The procedure, abridged:
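H295R, 10 uM forskolin pre-stim 48 h; test chemical 48 h, 0.1% DMSO final. MTBE extraction, reverse-phase C18 HPLC-ESI+ MS/MS of medium. Gain/loss vs DMSO; viability by MTT in same wells.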

A short description of assay [13]: CEETOX_H295R_OHPROG: CeeTox H295R High-throughput Steroidogenesis Assay for OH-Progesterone (OHPROG) (AID 2283435; active = hit-call score of the fitted dose curve at least 0.9, where 1 is the maximum; inactive = score below 0.9). The note with it: actives raise or lower the signal. A digest of the protocol: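 Steps: seed H295R cells and adhere overnight; stimulate with 10 uM forskolin for 48 h; replace with chemical-containing medium (0.1% DMSO) for 48 h; extract medium with MTBE; quantify 17alpha-hydroxyprogesterone by reverse-phase C18 HPLC-MS/MS against a 7-point curve.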

Assay [14] in a line: CEETOX_H295R_CORTIC: CeeTox H295R High-throughput Steroidogenesis Assay for Corticosterone (CORTIC) (AID 2283437; active = hit-call score of the fitted dose curve at least 0.9, where 1 is the maximum; inactive = score below 0.9;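 also: corticosterone secreted into medium quantified by mass spectrometry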;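 as to AC50: human H295R adrenal cells prestimulated with forskolin before chemical exposure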). The settings on record: actives raise or lower the signal. A digest of the protocol: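 48 h forskolin (10 uM) prestim, then 48 h chemical exposure, final DMSO 0.1%. Readout: corticosterone in medium by LC-MS/MS after MTBE extraction. Gain/loss fit vs DMSO; MTT viability in same wells.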

Assay [15] is described as follows: CEETOX_H295R_CORTISOL: CeeTox H295R High-throughput Steroidogenesis Assay for Cortisol (AID 2283438; active = hit-call score of the fitted dose curve at least 0.9, where 1 is the maximum; inactive = score below 0.9). The note with it: actives raise or lower the signal. A digest of the protocol:
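Cortisol synthesis by H295R cells is measured 48 h after chemical dosing, following a 48 h stimulation with 10 uM forskolin. Hormone is extracted and quantified by HPLC-MS/MS, and activity is fitted bidirectionally against the DMSO control.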

The nature of assay [16]: CEETOX_H295R_DOC: CeeTox H295R High-throughput Steroidogenesis Assay for DOC (AID 2283439; active = hit-call score of the fitted dose curve at least 0.9, where 1 is the maximum; inactive = score below 0.9). The note with it: actives raise or lower the signal. The procedure, abridged: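 Steps: seed H295R, adhere overnight; 10 uM forskolin 48 h; replace with chemical medium (0.1% DMSO) 48 h; collect medium, MTBE extraction, HPLC-MS/MS for DOC. Viability then checked by MTT; cytotoxic chemicals diluted until viability ≥70%.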

Assay [17] can be described thus: CEETOX_H295R_ESTRADIOL: CeeTox H295R High-throughput Steroidogenesis Assay for Estradiol (AID 2283440; active = hit-call score of the fitted dose curve at least 0.9, where 1 is the maximum; inactive = score below 0.9;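 also: estradiol secreted into medium quantified by LC-MS/MS after dansyl derivatisation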). The note with it: actives raise or lower the signal. The procedure, abridged:
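H295R cells pre-stimulated 48 h with 10 uM forskolin, then exposed 48 h to chemical in 0.1% DMSO. Medium estradiol quantified by MTBE extraction, dansyl derivatisation and HPLC-MS/MS; bidirectional fit versus DMSO; MTT viability required >/=70%.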

Assay [18] in a line: CEETOX_H295R_ESTRONE: CeeTox H295R High-throughput Steroidogenesis Assay for Estrone (AID 2283441; active = hit-call score of the fitted dose curve at least 0.9, where 1 is the maximum; inactive = score below 0.9;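 as to AC50: human adrenal H295R cells prestimulated with forskolin for two days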). The note with it: actives raise or lower the signal. The procedure, abridged:
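Estrone secreted into medium quantified by LC-MS/MS after dansyl chloride derivatization, following 48 h chemical exposure (0.1% DMSO final) of forskolin-prestimulated (10 uM, 48 h) H295R cells; gain or loss fitted against DMSO; MTT viability in same wells.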

Assay [19] in a line: CEETOX_H295R_PROG: CeeTox H295R High-throughput Steroidogenesis Assay for Progesterone (PROG) (AID 2283442; active = hit-call score of the fitted dose curve at least 0.9, where 1 is the maximum; inactive = score below 0.9;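 as to AC50: human H295R adrenal cells primed with 10 µM forskolin before dosing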). The note with it: actives raise or lower the signal. A digest of the protocol: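 H295R adrenal cells prestimulated 48 h with 10 uM forskolin, then exposed 48 h to test chemical in 0.1% DMSO. Progesterone in medium quantified by HPLC-MS/MS after MTBE extraction; viability checked by MTT in same wells.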

Assay [20] can be described thus: CEETOX_H295R_ANDR: CeeTox H295R High-throughput Steroidogenesis Assay for Androstenedione (ANDR) (AID 2283436; active = hit-call score of the fitted dose curve at least 0.9, where 1 is the maximum; inactive = score below 0.9;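 also: human H295R adrenal cells exposed for 48 h with androstenedione measured in medium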). The settings on record: actives raise or lower the signal. The procedure, abridged:
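48 h chemical exposure, H295R cells, DMEM/F12 + ITS+ and Nu-Serum. Medium androstenedione: MTBE extraction, C18 reverse-phase HPLC, ESI+ MS/MS. Fit bidirectional vs DMSO; MTT viability in same wells.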

Results filed as inconclusive are left out. More than one record can exist for a structure, and the calls need not agree. Calls of active or inactive are those of the source. The calls were made as follows, unless noted: active = hit-call score of the fitted dose curve at least 0.9, where 1 is the maximum; inconclusive = response in the unintended direction; inactive = score below 0.9.

Sequence of Fatty acid synthase (Homo sapiens) (P49327 whole entry, looked up): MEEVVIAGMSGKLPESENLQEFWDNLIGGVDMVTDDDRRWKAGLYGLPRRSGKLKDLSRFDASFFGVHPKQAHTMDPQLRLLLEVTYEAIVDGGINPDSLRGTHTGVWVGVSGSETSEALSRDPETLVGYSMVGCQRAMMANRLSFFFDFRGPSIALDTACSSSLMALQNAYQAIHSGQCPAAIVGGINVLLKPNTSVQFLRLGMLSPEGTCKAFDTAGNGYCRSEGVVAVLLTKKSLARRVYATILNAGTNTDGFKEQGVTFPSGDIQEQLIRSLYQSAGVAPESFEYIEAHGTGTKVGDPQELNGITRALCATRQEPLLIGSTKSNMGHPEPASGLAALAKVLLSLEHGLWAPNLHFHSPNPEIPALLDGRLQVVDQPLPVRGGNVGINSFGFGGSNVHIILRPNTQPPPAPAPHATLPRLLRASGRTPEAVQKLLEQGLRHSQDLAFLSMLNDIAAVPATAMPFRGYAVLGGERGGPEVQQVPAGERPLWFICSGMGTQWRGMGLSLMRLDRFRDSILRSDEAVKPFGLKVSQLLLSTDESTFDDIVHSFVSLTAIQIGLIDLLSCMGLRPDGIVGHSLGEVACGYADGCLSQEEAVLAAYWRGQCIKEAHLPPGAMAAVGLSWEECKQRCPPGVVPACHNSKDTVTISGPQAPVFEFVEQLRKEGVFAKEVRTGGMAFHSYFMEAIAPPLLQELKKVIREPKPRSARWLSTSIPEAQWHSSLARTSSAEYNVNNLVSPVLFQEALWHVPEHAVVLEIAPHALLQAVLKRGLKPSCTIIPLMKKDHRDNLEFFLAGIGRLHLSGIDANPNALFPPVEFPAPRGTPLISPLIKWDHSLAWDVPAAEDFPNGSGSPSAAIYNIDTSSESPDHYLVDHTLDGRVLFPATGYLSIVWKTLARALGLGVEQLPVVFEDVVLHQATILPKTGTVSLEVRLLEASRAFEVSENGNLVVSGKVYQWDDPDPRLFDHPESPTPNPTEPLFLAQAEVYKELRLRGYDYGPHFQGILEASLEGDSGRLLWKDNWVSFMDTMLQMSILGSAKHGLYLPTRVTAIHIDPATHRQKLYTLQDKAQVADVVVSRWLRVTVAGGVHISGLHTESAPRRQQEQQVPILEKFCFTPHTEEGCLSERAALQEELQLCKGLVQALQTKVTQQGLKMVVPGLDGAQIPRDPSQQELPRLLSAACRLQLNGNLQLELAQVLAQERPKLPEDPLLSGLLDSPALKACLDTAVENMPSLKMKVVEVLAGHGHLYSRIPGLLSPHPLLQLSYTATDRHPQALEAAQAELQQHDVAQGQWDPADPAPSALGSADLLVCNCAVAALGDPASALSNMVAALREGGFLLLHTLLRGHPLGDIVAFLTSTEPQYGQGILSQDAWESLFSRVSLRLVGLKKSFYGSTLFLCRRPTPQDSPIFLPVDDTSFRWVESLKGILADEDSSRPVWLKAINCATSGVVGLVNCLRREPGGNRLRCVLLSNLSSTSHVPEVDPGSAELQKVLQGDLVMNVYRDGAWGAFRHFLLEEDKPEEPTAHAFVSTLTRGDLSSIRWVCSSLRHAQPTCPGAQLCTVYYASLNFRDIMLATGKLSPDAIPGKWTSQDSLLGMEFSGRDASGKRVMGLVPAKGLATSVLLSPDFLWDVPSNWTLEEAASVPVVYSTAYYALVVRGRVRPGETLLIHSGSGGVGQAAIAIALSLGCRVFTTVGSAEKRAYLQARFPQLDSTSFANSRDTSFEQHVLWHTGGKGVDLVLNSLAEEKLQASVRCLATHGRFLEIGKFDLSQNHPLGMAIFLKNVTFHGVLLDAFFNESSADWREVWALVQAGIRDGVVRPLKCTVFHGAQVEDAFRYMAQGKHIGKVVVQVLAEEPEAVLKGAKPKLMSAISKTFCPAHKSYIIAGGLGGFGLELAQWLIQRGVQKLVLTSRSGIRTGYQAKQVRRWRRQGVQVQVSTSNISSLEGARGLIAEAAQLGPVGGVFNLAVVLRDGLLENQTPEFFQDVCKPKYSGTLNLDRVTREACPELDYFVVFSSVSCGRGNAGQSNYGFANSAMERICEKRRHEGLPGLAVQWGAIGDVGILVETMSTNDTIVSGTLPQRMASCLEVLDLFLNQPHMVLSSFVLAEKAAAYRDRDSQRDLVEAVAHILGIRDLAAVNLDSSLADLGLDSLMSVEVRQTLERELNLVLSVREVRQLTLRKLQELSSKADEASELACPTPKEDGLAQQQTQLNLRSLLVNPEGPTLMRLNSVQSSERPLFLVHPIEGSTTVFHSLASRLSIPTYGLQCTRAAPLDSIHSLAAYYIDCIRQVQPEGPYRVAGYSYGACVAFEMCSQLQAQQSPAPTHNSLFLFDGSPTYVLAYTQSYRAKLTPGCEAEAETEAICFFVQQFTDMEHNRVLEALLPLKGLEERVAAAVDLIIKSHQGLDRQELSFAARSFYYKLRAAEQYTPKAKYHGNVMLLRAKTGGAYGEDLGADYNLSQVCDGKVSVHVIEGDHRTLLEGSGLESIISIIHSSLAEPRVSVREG
Sequence of Bile acid receptor (Homo sapiens) (Q96RI1 whole entry, looked up): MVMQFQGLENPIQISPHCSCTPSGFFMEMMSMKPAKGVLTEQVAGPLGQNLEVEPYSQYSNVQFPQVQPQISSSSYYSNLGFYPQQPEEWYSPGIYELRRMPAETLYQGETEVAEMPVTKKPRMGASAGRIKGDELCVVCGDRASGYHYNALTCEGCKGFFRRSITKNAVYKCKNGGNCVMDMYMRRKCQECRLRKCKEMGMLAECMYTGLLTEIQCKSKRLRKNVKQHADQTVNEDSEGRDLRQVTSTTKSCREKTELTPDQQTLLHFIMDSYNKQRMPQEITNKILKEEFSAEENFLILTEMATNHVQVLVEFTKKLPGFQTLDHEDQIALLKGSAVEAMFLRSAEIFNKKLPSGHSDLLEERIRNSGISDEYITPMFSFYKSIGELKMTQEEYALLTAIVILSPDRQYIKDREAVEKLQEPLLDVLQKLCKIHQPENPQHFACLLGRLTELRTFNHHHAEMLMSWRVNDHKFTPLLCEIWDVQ
Sequence of Retinoic acid receptor RXR-alpha (Homo sapiens) (P19793 whole entry, looked up): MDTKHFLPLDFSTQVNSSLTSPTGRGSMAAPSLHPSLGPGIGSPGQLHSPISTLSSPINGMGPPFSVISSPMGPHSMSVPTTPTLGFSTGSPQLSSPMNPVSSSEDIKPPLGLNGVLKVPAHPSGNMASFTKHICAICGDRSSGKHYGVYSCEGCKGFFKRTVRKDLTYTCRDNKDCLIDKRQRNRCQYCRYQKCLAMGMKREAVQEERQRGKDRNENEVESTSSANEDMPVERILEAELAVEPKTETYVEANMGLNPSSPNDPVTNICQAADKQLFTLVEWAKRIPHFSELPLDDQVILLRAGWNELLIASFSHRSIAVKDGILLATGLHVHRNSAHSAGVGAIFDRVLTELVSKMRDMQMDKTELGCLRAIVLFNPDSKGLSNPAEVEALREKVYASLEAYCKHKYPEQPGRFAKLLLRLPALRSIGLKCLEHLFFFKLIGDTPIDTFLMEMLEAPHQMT

Consider `COC(=O)c1ccccc1C(=O)OC`, for which the compound was called inactive in assay [1], in assay [2], in assay [3], in assay [4], in [5] and in [6]. The outcome in assay [7], in assay [8], in [9] and in assay [10] was inactive.
Consider `CCOP(=S)(OCC)SCn1c(=O)oc2cc(Cl)ccc21`, for which the AC50 – broadly, the midpoint of the concentration-response curve, whichever way the signal moves – in assay [1] is 17.9 µM (active); in [2], 12 µM (active); in [12], 5 µM (active); in assay [14] it was 1.14 µM (active); in assay [16], 1.36 µM (active); in [17] it was 1.23 µM (active). Besides, the AC50 in [18] is 1.62 µM (active); in [19], 3.23 µM (active). The outcome in [3], in assay [4], in [5], in [11], in assay [13] and in assay [15] was inactive. For the same compound, the outcome in [7], in assay [8], in assay [9] and in assay [10] was inactive.
`CC(C)Oc1cc(-n2nc(C(C)(C)C)oc2=O)c(Cl)cc1Cl`: the AC50 in [1] was 29.5 µM (active); in [2], 58.7 µM (active); in assay [3], 50 µM (active); in [4], 74.7 µM (active); in assay [12], 0.951 µM (active); in assay [10] it was 84.1 µM (active). The compound was called inactive in [3], in assay [4], in assay [5], in assay [6], in assay [11] and in assay [13]. Besides, the call in [20], in [14], in assay [15], in assay [16], in assay [17] and in [18] was inactive. Moreover, the call in assay [19], in [7] and in [8] was inactive.
`COC(=O)C=C(C)OP(=O)(OC)OC`: the result in assay [1], in assay [2], in [3], in assay [4], in assay [5] and in assay [6] was inactive. Moreover, the call in [7], in assay [8], in assay [9] and in assay [10] was inactive.
As for `C#CCOS(=O)OC1CCCCC1Oc1ccc(C(C)(C)C)cc1` (centres undefined), the AC50 in [1] was 21.4 µM (active); in assay [2] it was 31.1 µM (active); in assay [3] it was 39.4 µM (active); in assay [4], 31.6 µM (active); in assay [7], 44.8 µM (active); in assay [8], 27.5 µM (active). Besides, the AC50 in assay [10] was 12.9 µM (active). The result in [3], in assay [4], in [5], in assay [6] and in assay [9] was inactive.
As to `Cc1c(F)c(F)c(COC(=O)C2C(/C=C(\Cl)C(F)(F)F)C2(C)C)c(F)c1F` (centres undefined), the call in assay [1], in assay [2], in assay [3], in [5], in [6] and in assay [11] was inactive. The compound was called inactive in [12], in assay [13], in [14], in [15], in assay [16] and in assay [17]. Also, the compound was called inactive in assay [18], in [19], in [7], in assay [8], in assay [9] and in assay [10].
